# Results: PubChem BioAssay (NCI)
# About 83,000 compounds went through this panel and 20% of them were active in at least one assay; those are over-represented in the sample as a whole.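 How to read the values: 0–100, growth inhibition (40 = 60% inhibited); 0, no net growth; -100 to 0, cell death (-40 = 40% of starting cells died; -100 = all dead).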 Values without a mark were called inactive. The source made the active and inactive calls. The calls were made as follows: active = growth percent below 10; inactive = the rest.
# Tests used:
# Test in all cases: NCI-60 one-dose screen, 48 h (100 = growth as untreated, 0 = no growth, -100 = all killed)
# Conditions in all cases: 10 µM unless noted
# NCI-H23 lung = test system: NCI-H23 lung
# NCI-H226 lung = test system: NCI-H226 lung
# NCI-H322M lung = test system: NCI-H322M lung
# HOP-62 NSCLC = test system: HOP-62 NSCLC
# NCI-H460 lung = test system: NCI-H460 lung
# NCI-H522 lung = test system: NCI-H522 lung
# A549/ATCC NSCLC = test system: A549/ATCC NSCLC
# 786-0 renal = test system: 786-0 renal
# COLO 205 colon = test system: COLO 205 colon
SMILES,growth (NCI-H23 lung),growth (NCI-H226 lung),growth (NCI-H322M lung),growth (HOP-62 NSCLC),growth (NCI-H460 lung),growth (NCI-H522 lung),growth (A549/ATCC NSCLC),growth (786-0 renal),growth (COLO 205 colon)
CSc1ccc(C(=O)Nc2ccc3nn(/C(C#N)=C/c4ccccn4)nc3c2)cc1,-84% (active),-59.2% (active),15.4%,-46.2% (active),-54.9% (active),-87.9% (active),10.6%,-95.5% (active),-86.1% (active)
COc1ccc(-c2nc3cc(C)ccc3n2CC(=O)N=Nc2c(O)[nH]c3ccc(Br)cc23)cc1,-45.5% (active),-13.4% (active),14.2%,-49.7% (active),8.15% (active),25%,-68.6% (active),25.6%,-47.2% (active)
CC1=C(C(=O)c2ccccc2)C(c2cccc3ccccc23)n2c(nc3ccccc32)N1 (configuration not stated),56.5%,50%,87.5%,40.4%,87%,66.5%,40.8%,70.6%,65.3%
COc1c(F)ccc(C(=O)Nc2ccc3nc(NC(=O)C4CCCN(S(=O)(=O)c5cccc(C(F)(F)F)c5)C4)sc3c2)c1F (configuration not stated),96.9%,93.6%,98.9%,99%,79.4%,85.2%,79.4%,60.9%,84.6%
Cc1ccc(C2CC(c3ccc(S(=O)(=O)NCCNc4nc(Nc5ccc(F)cc5)nc(N(C)C)n4)cc3)=Nc3c(N)nc(N)nc3N2)cc1 (configuration not stated),65.3%,62.7%,70.2%,87.7%,38.2%,58.5%,68.4%,42%,54.8%
CC(C)CCNC(=O)N/C(N)=N/c1nc2ccccc2s1,46.9%,52.1%,83.1%,73.6%,66.5%,54.2%,64.6%,80.9%,103%
COCOc1cc2oc(C(=O)N[C@@H](Cc3ccccc3)C(O)C(=O)NCc3ccccc3)c(C)c(=O)c2cc1OCOC (some centres not stated),59.2%,-11.8% (active),97.7%,71.9%,9.45% (active),86.9%,58.9%,14.5%,109%
O=C(NN1C(=O)/C(=C/C=C/c2ccc([N+](=O)[O-])o2)SC1=S)c1ccccc1O,-86.1% (active),-71.2% (active),-63% (active),-53.5% (active),-55.7% (active),-90.7% (active),-58.2% (active),-89.5% (active),-82.1% (active)
Cc1ccc(S(=O)(=O)c2nc(S(=O)(=O)c3ccc(C)cc3)c(N3CCC(O)CC3)s2)cc1,62.5%,84.6%,77.3%,97.5%,46.2%,19.7%,62.1%,77.1%,98%
Cc1cc2nc3c([nH]c2cc1C)c1ccc(=O)cc1n3CCN(C)C,38.8%,59%,39.9%,43.2%,2.91% (active),19.8%,28.4%,49.1%,10.8%
COc1ccc2c(c1)c(-c1cc3nc(-c4cn(C)c5ncc(Br)cc45)cc(N)n3n1)cn2C,-36.8% (active),0.447% (active),-39.8% (active),-21.1% (active),-35.4% (active),-72.1% (active),-4.96% (active),-94.8% (active),-74.6% (active)
C=C1CCC2C3(C)COC(c4cccs4)OC3CCC2(C)C1CC(Sc1ccccc1)C1=CCOC1=O (configuration not stated),79.1%,87.7%,94.9%,118%,107%,65.5%,79.7%,91.9%,115%
COc1cc(/C=C2\C(=N)N=C(SCc3nc4ccccc4[nH]3)NC2=O)ccc1O,96.8%,92.8%,103%,101%,102%,99.2%,110%,109%,110%
CCCCCCCS(=O)(=O)N1CCCC(C(=O)Nc2nc3ccc(NC(=O)c4ccc(F)c(OC)c4F)cc3s2)C1 (configuration not stated),27.3%,31.8%,77.7%,60.8%,69.7%,24.7%,60.5%,50%,82.9%
CNS(=O)(=O)c1ccc(Nc2ccc(C(F)(F)F)cc2)c(-c2cn(C)cn2)c1,72.9%,48.8%,59.1%,95.3%,33.7%,36.5%,37.1%,61.2%,53.1%
C=C1CC[C@@H]2[C@]3(C)COC(c4cn[nH]c4-c4cccc(Br)c4)O[C@@H]3CC[C@@]2(C)[C@@H]1C/C=C1/C(=O)OCC1O (some centres not stated),-94.5% (active),-88.4% (active),-0.559% (active),-58.3% (active),-68.9% (active),-56% (active),-17.4% (active),-95.5% (active),-58.3% (active)
COc1ccc(/C=C2\C(=N)N=C(SCc3nc4ccccc4[nH]3)NC2=O)cc1,100%,98.1%,110%,105%,105%,103%,112%,114%,122%
N=C1N=C(SCc2nc3ccccc3[nH]2)NC(=O)/C1=C/c1ccc(Cl)cc1,98.8%,95.1%,103%,102%,102%,92.7%,109%,118%,110%
COc1c(F)ccc(C(=O)Nc2ccc3nc(NC(=O)C4CCCN(S(=O)(=O)c5cccc(Cl)c5)C4)sc3c2)c1F (configuration not stated),88.9%,77.3%,87.2%,103%,82%,79%,68%,61%,86.2%
COc1cccc(/C=C/c2nc3ccccc3c(=O)n2CC(=O)Nc2ccc(Cl)cc2)c1,82.7%,54.9%,75%,71.4%,47.4%,97.2%,28.5%,9.62% (active),86.4%
CN(C)c1nc(NCCNS(=O)(=O)c2ccc(C(=O)/C=C/c3ccc(F)cc3)cc2)nc(Nc2ccc(F)cc2)n1,-84% (active),-74.4% (active),-22.6% (active),-71.2% (active),-75.2% (active),-96.1% (active),-56.4% (active),-85.6% (active),-85.7% (active)
NS(=O)(=O)c1ccc(CCNC(=O)CSc2ccc(-c3ccc(Br)cc3)nn2)cc1,47.2%,70.3%,81.2%,75.9%,51.4%,52.9%,62%,75.3%,83.6%
CC1=C(C#N)C2=NNCC(c3ccccc3)=NN2C(c2ccccc2)=C1,105%,111%,105%,85.6%,111%,93.7%,99.3%,98.2%,113%
COc1cc2c3c(n(CCCN4CCC[C@@H]4CO)c(=O)c2cc1OC)-c1cc2c(cc1C3=O)OCO2,-85.7% (active),-66.5% (active),-96.5% (active),-53.3% (active),-71.8% (active),-82.1% (active),-83.3% (active),-86.3% (active),-68.3% (active)
O=c1[nH]c(=O)c2c(-c3cc4ccccc4oc3=O)ccnc2[nH]1,61.3%,74.8%,97%,26.4%,88.8%,68.5%,91.9%,43.9%,108%
COc1ccc(-c2ccnc(SCc3cc4ccccc4[nH]c3=O)n2)cc1,76.1%,63.5%,82.5%,32.3%,33.6%,46.9%,61%,71%,77.5%
Cn1nc(C(F)(F)F)cc1-c1cc(Cl)c(COc2ccc(Cl)cc2)c(-c2ccc(Cl)c(C(F)(F)F)c2)c1O,-46.7% (active),-39.5% (active),6.41% (active),-40.9% (active),-48.1% (active),-27.7% (active),2.95% (active),-63.5% (active),-83.2% (active)
COc1ccc2[nH]c(=O)c(CSc3nccc(-c4ccc(OC)c(OC)c4)n3)cc2c1,35.4%,-13.2% (active),40.6%,0.29% (active),18.1%,-17.4% (active),18.3%,30.4%,36.5%
